Laboratory results taken from the supplement of paper PMC13380429.

Tested on: Vero E6 infected with SARS-CoV-2
Assay: inhibition of SARS-CoV-2 cytopathic effect; higher = more antiviral protection, active = above 15
Settings: 48 h

Measured: inhibition of SARS-CoV-2 cytopathic effect

CCC1(c2ccccc2)C(=O)N(COC)C(=O)N(COC)C1=O [eterobarb]
inactive: 1 nM -0.71% | 8.33 nM 0.82% | 100 nM -1.29% | 833.33 nM -0.57% | 10000 nM 0.84%

COc1ccc(CNC(=O)c2sc3nc(C)cc(C)c3c2N)cc1
inactive: 1 nM 1.68% | 8.33 nM 2.93% | 100 nM 2.17% | 833.33 nM 2.96% | 10000 nM 2.28%

C[C@@H]1CN(Cc2ccc(F)cc2)[C@@H](C)CN1C(=O)c1cc2c(C(=O)C(=O)N(C)C)cn(C)c2cc1Cl [talmapimod]
inactive: 1 nM -1.36% | 8.33 nM -0.66% | 100 nM -2.57% | 833.33 nM -0.03% | 10000 nM -1.11%
